Screens as filed in PubChem.
TIM10 inh: growth inhibitors of TIM10 yeast strain; S. cerevisiae TIM10 strain growth, BacTiter-Glo luminescence, 24 h; inhibition, % at 10 µM; 330,000 tested, 1.4% active;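 active = inhibition of 40% or more at the single tested concentration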;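 also: wild-type TIM10 isogenic control strain grown at permissive 25 °C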
tim23-1 inh: tim23-1 yeast growth inhibition. S. cerevisiae tim23-1 growth, BacTiter-Glo luminescence, 24 h. inhibition, % at 20 µM. 330,000 tested, 1.3% active. AID 463212;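 active = growth inhibition of the mutant yeast at or above 50%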;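 also: temperature-sensitive mutant grown at 25 °C; plate controls were DMSO-treated mutant yeast for no effect and medium wells lacking yeast for full effect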
NLRP3 yeast inh: NALP3 inhibition in yeast. Yeast reconstituted NLRP3/ASC/caspase-1, beta-gal luminescence, 24 h. inhibition, % at 10 µM. 330,000 tested, 0.39% active. AID 2825;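 active = inhibition of 50% or more; inactive = inhibition below 50%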;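 also: plate controls were induced DMSO wells for no effect and uninduced yeast grown without galactose for full effect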
tim10-1 inh: tim10-1 yeast growth inhibition. S. cerevisiae tim10-1 ts strain growth, BacTiter-Glo, 24 h. inhibition, % at 20 µM. 330,000 tested, 2.2% active;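 active = inhibition of at least 40%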;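 also: mutant grown at 25 °C; 0% = DMSO wells with yeast and 100% = wells holding no yeast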
V-ATPase pHluor: regulators of yeast V-ATPase proton transport; S. cerevisiae, pHLuorin cytosolic pH fluorescence; response, % at 10 µM; 350,000 tested, 0.37% active; AID 504577; in the data active = response mostly above about 7.3%, no sharp cut-off; inactive = mostly below about 5.4%; also: actives read high
NALP1 inh: blocks the NALP1 inflammasome reconstituted in yeast. S. cerevisiae NALP1/ASC/caspase-1 growth, X-gal OD620, 72 h. inhibition, % at 10 µM. 280,000 tested, 0.61% active; in the data active = inhibition mostly above about 24%, no sharp cut-off; inactive = mostly below about 32%
tim23-1 conf: confirmation of tim23-1 mutant yeast growth inhibitors. shares compounds with tim23-1 inh. S. cerevisiae tim23-1 growth, BacTiter-Glo luminescence, 24 h. inhibition, % at 20 µM. 4,400 tested, 83% active. AID 463218;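 active = inhibition above about 39% in either of two replicate wells at 20 µM, limit read from the data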;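 also: temperature-sensitive tim23-1 mutant grown at 25 °C; 0% = DMSO wells with yeast and 100% = medium wells without yeast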
* marks the source's active call; other numbers are inactive results; . = not tested or not shown. Rows were chosen to be rich in hits. Some 4.2% of all compounds tested hit in one or more screens of this group.

SMILES | TIM10 inh | tim23-1 inh | NLRP3 yeast inh | tim10-1 inh | V-ATPase pHluor | NALP1 inh | tim23-1 conf
C#CCSc1cc(C(F)(F)F)nc(-c2ccccn2)n1 | 13.7 | 24.7 | 18.1 | 12.2 | -10.6 | -14.1 | .
COc1cccc(/C=C/C(=O)NNC(=O)c2cc(C)oc2C)c1 | 17.3 | 0.7 | 11.9 | -3.6 | -1.1 | . | .
CN(C)c1ccc(C(C[N+](=O)[O-])c2c(N)n(C)c(=O)n(C)c2=O)c(F)c1C#N (stereo not drawn) | -10.9 | 31.3 | 24.1 | -19.0 | -1.2 | 25.5 | .
COc1ccc(C2CC(=O)Oc3cc(OC)ccc32)cc1 (stereo not drawn) | 14.4 | 50.3* | . | 20.8 | -0.3 | . | 23.5
COc1cc(CN2CCN(c3cccc(C)c3C)CC2)cc(Br)c1O | 21.3 | 55.1* | 18.3 | 25.6 | -2.0 | 21.9 | 45.0*
COCCN(C(=O)CSc1n[nH]c(-c2ccccc2)n1)c1c(N)n(CC(C)C)c(=O)[nH]c1=O | 6.8 | -11.2 | 6.4 | -4.9 | 2.0 | . | .
CC1(C)c2[nH]c3ccccc3c2C[C@H]2C(=O)N(Cc3ccccc3F)C(=O)N21 | 28.2 | 16.3 | 17.2 | 32.9 | -11.2 | . | .
CCn1nnc(NC(=S)NC(=O)c2ccc(-c3cccc(Cl)c3)o2)n1 | 34.9 | 41.5 | 36.1 | 35.1 | -0.1 | . | .
CCOC(=O)CN1CCC(c2cc(-c3ccc(Cl)cc3)n[nH]2)CC1 | -8.5 | 19.2 | 4.7 | 18.8 | 4.5 | 15.0 | .
COC(=O)CNC(=O)Cn1nc(C)c([N+](=O)[O-])c1C | 5.9 | 10.9 | 11.4 | -2.1 | -3.1 | 3.6 | .
COc1ccc(/C=C/CN2CCCC(CO)(Cc3cccc(Cl)c3)C2)cc1 (stereo not drawn) | 0.0 | -33.5 | 3.0 | -0.7 | -3.0 | 31.0 | .
Fc1ccc(Oc2nc(-c3ccccn3)nc3ccccc23)cc1 | 14.9 | 50.1* | 28.1 | 37.2 | -3.0 | 6.0 | 50.5*
CCOc1cc(/C=C2\COc3ccccc3C2=O)ccc1OCC(=O)N(C)C | 33.8 | 54.4* | -5.0 | 29.6 | -1.0 | 23.1 | 52.9*
O=C(/C=C/c1c[nH]c2ccccc12)c1cccc2ccccc12 | 37.2 | 54.0* | 30.0 | 24.9 | -0.7 | 14.8 | 61.8*
COc1ccc(Nc2nc3ccc(OC)cc3s2)cc1 | 35.8 | 60.8* | 6.0 | 26.2 | 2.7 | 6.8 | 40.0*
COc1ccccc1C(=O)N1CCN(C(=O)c2oc3ccc(C)cc3c2C)CC1 | 6.6 | 25.7 | 5.3 | 19.0 | 2.8 | -8.0 | .
COc1ccccc1N(CC(O)CN1CCCC1)S(=O)(=O)c1ccccc1 (stereo not drawn) | -8.6 | 10.8 | 20.8 | 8.0 | -1.7 | 2.3 | .
Cc1ccc2c(c1)C(=O)C(=O)N2c1ccc(Cl)cc1 | 23.9 | 66.1* | 15.3 | 12.5 | -6.6 | . | 75.3*
CN(C)/C=C/c1c([N+](=O)[O-])c2ccc(O)cc2n1-c1ccccc1 | 7.5 | 33.1 | -9.1 | -16.0 | -1.2 | 15.6 | .
Cc1ccccc1NC(=S)NC(=O)/C=C/c1ccco1 | 7.5 | 55.4* | 25.7 | 21.3 | 10.6 | 16.4 | 36.5
CCOC(=O)c1ccc(Nc2cc(C)nc(-c3ccccc3O)n2)cc1 | 26.1 | 21.8 | 1.8 | 20.2 | 2.4 | 3.8 | .
O=C1C=C(c2ccc3ncccc3c2)C[C@@H](c2ccc(Cl)cc2)C1 | 8.8 | 52.4* | 18.1 | 0.1 | 1.3 | . | 27.6
Clc1ccc2nc(-c3ccccc3)cn2c1 | 6.2 | 52.2* | 48.7 | -9.9 | 0.4 | -0.6 | 23.9
C[C@@H](NC(=O)[C@@H]1Cc2ccccc2CN1C(=O)OC(C)(C)C)C(=O)NCc1ccco1 | 14.3 | 2.2 | 9.0 | 3.2 | -5.6 | 19.3 | .
COc1ccc(N2CC(C(=O)N3CCN(S(=O)(=O)c4ccc(F)c(F)c4)CC3)CC2=O)c(OC)c1 (stereo not drawn) | . | . | . | . | 1.6 | . | .
SMILES | TIM10 inh | tim23-1 inh | NLRP3 yeast inh | tim10-1 inh | V-ATPase pHluor | NALP1 inh | tim23-1 conf
CCc1cc(-c2nnn(CCC3COCCO3)c2CC)ccc1-c1cn(Cc2ccccc2)nn1 (stereo not drawn) | . | . | . | . | 3.2 | . | .
Cc1cc(=O)oc2cc(Oc3ccc([N+](=O)[O-])cc3[N+](=O)[O-])ccc12 | 30.2 | 54.9* | 17.3 | 21.2 | 0.4 | 3.9 | 42.8*
COC(=O)c1ccc(C(=S)NCC2(N(C)C)CCCCC2)cc1 | -5.6 | 11.1 | -3.7 | 18.8 | 0.3 | -1.0 | .
CC(=O)c1sc(=S)n(-c2ccccc2)c1C | 2.7 | -2.1 | -0.4 | -4.7 | -1.3 | -1.8 | .
CN(C(=O)COC(=O)c1cc2ccccc2cc1O)C1CCCCC1 | 30.4 | 55.3* | 23.8 | 19.4 | 5.8 | . | 48.6*
COc1ccccc1CN1CC(C(=O)NCc2nccn2C)CCC1=O (stereo not drawn) | -1.2 | -5.5 | 0.6 | -4.3 | 0.6 | 2.1 | .
Cn1cnnc1SCC(=O)NC1CCCC1 | -5.2 | -0.2 | 26.1 | -2.8 | 4.1 | 9.0 | .
CCCOc1cccc(C(=O)N/N=C/c2coc3ccccc3c2=O)c1 | 4.9 | 55.5* | 10.9 | 18.3 | -3.2 | 3.3 | 47.2*
COc1ccccc1CNC(=O)c1c(N)n(CCCN2CCOCC2)c2nc3ccccc3nc12 | . | . | . | . | 0.6 | 11.5 | .
Cc1ccc(Oc2c(CO)c(-c3ccccc3)nn2C)cc1 | 5.6 | 16.0 | -11.7 | 23.2 | 0.0 | 5.7 | .
CC(C)(C)c1ccc(OCC(=O)N(Cc2cccs2)C2CCS(=O)(=O)C2)cc1 (stereo not drawn) | 12.4 | 32.3 | 8.1 | 24.2 | -3.7 | 8.3 | .
Cc1ccc2nc(NC(=O)COC(=O)c3cccnc3)sc2c1 | 31.1 | 53.0* | 13.8 | -15.0 | 3.7 | . | 60.1*
O=C1C=C(c2ccc3[nH]ccc3c2)C[C@@H](c2ccc(Cl)cc2)C1 | 26.9 | 51.9* | 18.0 | 33.9 | 4.2 | . | 46.1*
CCOC(=O)Nc1ccc(C(=O)Oc2ccccc2)c(O)c1 | 19.7 | 57.0* | 23.3 | 18.6 | -0.8 | 2.4 | 54.5*
Cn1nnnc1Sc1ccc([N+](=O)[O-])cc1Cl | -0.6 | 7.0 | 2.3 | 18.6 | -2.8 | 10.3 | .
Cc1c(N(C)S(=O)(=O)c2ccc(Cl)c(C(=O)N3CCC(C(N)=O)CC3)c2)c(=O)n(-c2ccccc2)n1C | 3.8 | -7.2 | 18.7 | -7.0 | 0.6 | . | .
COc1cc2c3c(c1)C(C)CC(C)(C)N3C(=O)C2=O (stereo not drawn) | -1.9 | 51.1* | 8.4 | 32.5 | 2.0 | -6.4 | 62.8*
O=C(CCC1CCCN(C(=O)c2ccccc2Cl)C1)N1CCN(c2ccccn2)CC1 (stereo not drawn) | -3.1 | -1.5 | 10.9 | -2.1 | -0.3 | 3.5 | .
O=C(Nc1ccccc1)c1ccc(Br)c(S(=O)(=O)Nc2ccccn2)c1 | 11.0 | 6.7 | 0.6 | 6.1 | 5.7 | 11.8 | .
Cc1cccc(NC(=S)NC(=O)c2ccco2)c1C | 24.9 | 55.8* | 11.8 | 31.2 | 1.0 | -2.7 | 17.4
CN(C)/C=C(\C#N)C(=O)N/N=C/c1ccccc1 | 3.1 | 8.6 | -1.7 | 7.2 | 3.9 | -15.1 | .
CCCC(NC(=S)NCC1CCCO1)C12CC3CC(CC(C3)C1)C2 (stereo not drawn) | 36.8 | 50.8* | 19.7 | 38.9 | 0.2 | -13.9 | 50.9*
